Data as given in PubChem BioAssay (Tox21).
Inconclusive results are not listed. Active and inactive are the calls of the source. Calls follow the shape of the dose curve; as a rule, active = well fitted inhibition curve with a large enough effect in the repeat runs; inconclusive = weak or mixed curves; inactive = flat fitted curve, though single readings scatter.

target: Voltage-gated inwardly rectifying potassium channel KCNH2 (Homo sapiens) (UniProt Q12809); assay: Human Ether-a-go-go-Related Gene (hERG) channel small molecule antagonists: fluorescence cell-based qHTS assay (AID 1671200); details: hERG-U2OS cells, FluxOR thallium flux fluorescence; series mostly up to 76.8 µM; activity change, negative = inhibition: at the top concentration; also: nearly all actives have a fitted effect of over 50% in size
Sequence (Q12809 whole entry, looked up): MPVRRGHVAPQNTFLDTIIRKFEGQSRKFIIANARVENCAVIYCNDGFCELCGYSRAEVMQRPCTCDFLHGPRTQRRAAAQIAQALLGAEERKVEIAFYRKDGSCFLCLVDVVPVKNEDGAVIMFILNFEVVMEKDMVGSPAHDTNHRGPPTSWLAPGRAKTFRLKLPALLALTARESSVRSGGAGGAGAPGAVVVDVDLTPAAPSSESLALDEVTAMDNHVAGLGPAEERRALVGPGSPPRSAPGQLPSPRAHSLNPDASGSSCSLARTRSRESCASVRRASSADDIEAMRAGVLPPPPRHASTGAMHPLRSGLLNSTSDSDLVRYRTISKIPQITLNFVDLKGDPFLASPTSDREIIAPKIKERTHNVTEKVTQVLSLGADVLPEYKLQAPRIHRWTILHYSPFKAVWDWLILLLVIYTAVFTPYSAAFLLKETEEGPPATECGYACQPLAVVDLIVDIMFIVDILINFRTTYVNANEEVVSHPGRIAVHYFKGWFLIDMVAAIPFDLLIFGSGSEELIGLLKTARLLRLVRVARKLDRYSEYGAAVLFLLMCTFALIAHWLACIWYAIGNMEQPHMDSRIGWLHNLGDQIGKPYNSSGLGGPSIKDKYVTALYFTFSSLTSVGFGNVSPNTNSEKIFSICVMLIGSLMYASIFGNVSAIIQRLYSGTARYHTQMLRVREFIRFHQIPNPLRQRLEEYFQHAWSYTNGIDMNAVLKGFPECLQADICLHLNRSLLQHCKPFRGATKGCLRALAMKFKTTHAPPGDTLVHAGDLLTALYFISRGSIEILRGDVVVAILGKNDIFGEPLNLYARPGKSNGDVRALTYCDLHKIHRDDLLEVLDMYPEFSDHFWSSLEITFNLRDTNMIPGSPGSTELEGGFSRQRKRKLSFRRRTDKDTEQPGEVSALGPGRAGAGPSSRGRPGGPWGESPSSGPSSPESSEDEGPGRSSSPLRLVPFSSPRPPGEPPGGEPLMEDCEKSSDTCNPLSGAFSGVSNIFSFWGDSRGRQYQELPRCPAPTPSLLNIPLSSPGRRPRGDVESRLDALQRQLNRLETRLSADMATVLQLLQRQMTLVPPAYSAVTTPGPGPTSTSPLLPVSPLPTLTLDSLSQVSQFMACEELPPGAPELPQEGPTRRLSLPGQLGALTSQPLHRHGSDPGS
From the text: National Center for Advancing Translational Sciences [NCATS]
U.S. Environmental Protection Agency [EPA]
National Institutes of Environmental Health Sciences [NIEHS]
National Toxicology Program [NTP]
U.S. Food and Drug Administration [FDA]
Mutations in the hERG channel cause Long QT (LQT) syndrome. LQT syndrome is a cardiac disorder which can cause ventricle arrhythmia and sudden death. Additionally, compounds which block the hERG channel can cause acquired LQT syndrome. Several FDA approved drugs have been removed from the market due to their hERG blocking activity. A cell-based hERG channel inhibition assay can be used to screen chemical compounds that inhibit hERG channel. This assay measures hERG channel activity using thallium ions as surrogate ions to measure potassium into the cells.
Tox21 Assay Protocol Summary:
hERG-U2OS cells were resuspended in culture medium and dispensed into 1536-well, black wall/clear-bottom plates at 1000cells/well/3uL using a Multidrop Combi dispenser (Thermo Fisher, Waltham, MA). After plates were incubated at 37 C overnight, 3 uL of Loading Buffer provided by FluxOR II Potassium Ion Channel Assay kit (Thermo, Carlsbad, CA) was added to each well. The assay plates were then incubated at room temperature in the dark for 1h. […] After the assay plates were incubated at room temperature for 10 min, 1 uL of Stimulus Buffer provided by FluxOR II Potassium Ion Channel Assay kit was added into each well and fluorescence intensity (480nm excitation/540nm emission) was continuously measured for 2 min at 1 second intervals using a Functional Drug Screening System (FDSS) 7000EX kinetic plate reader (Hamamatsu, Japan).
% is scaled to controls: 0 for no effect and ±100 for the full control effect.

SMILES | activity change, negative = inhibition | Potency
ClC(Cl)(Br)Br | 0.145% (inactive) | 
NS(=O)(=O)c1cc2c(cc1Cl)NC(C1CC3C=CC1C3)NS2(=O)=O (stereo not given) | -14.3% [at 35.3 µM] (inactive) | 
C[N+](C)(C)CC(O)CC(=O)[O-] (stereo not given) | -3.06% [at 35.3 µM] (inactive) | 
N=C(N)c1ccc2cc(OC(=O)c3ccc(N=C(N)N)cc3)ccc2c1 | -7.19% [at 35.3 µM] (inactive) | 
CC(=O)OCC(CCn1cnc2cnc(N)nc21)COC(C)=O | -0.233% [at 35.3 µM] (inactive) | 
CC[N+](C)(C)c1cccc(O)c1 | 4.64% [at 35.3 µM] (inactive) | 
O=C(O)COc1nn(Cc2ccccc2)c2ccccc12 | 2.86% [at 35.3 µM] (inactive) | 
O=C1NC(=O)[C@@]2(CCOc3ccc(F)cc32)N1 | -1.16% [at 35.3 µM] (inactive) | 
COC(=O)[C@@H](N)Cc1ccc(O)c(O)c1 | 0.169% [at 35.3 µM] (inactive) | 
C=C(C)CS(=O)(=O)O | -1.27% (inactive) | 
c1ccc(CC2=NCCN2)cc1 | -10.5% [at 35.3 µM] (inactive) | 
O=c1[nH]c(=O)n([C@H]2C[C@H](O)[C@@H](CO)O2)cc1I | 0.7% [at 35.3 µM] (inactive) | 
CC(=O)CC(C)C | 6.37% (inactive) | 
CC1=CC(C)C(C=O)CC1 (stereo not given) | 1.86% (inactive) | 
CCOC(C)(C)C | 4.47% (inactive) | 
O=C(O)CCCc1ccccc1 | 8.02% [at 35.3 µM] (inactive) | 
COc1ccccc1OCC(O)CN1CCN(CC(=O)Nc2c(C)cccc2C)CC1 (stereo not given) | -8.91% [at 35.3 µM] (inactive) | 
CN1CCCC1 | 0.599% (inactive) | 
CCC=O | 2.5% (inactive) | 
CC/C=C\CC/C=C/CO | -1.15% (inactive) | 

SMILES | activity change, negative = inhibition | Potency
O=S(O)CO | 1.21% (inactive) | 
O=Cc1cccc([N+](=O)[O-])c1 | -9.33% (inactive) | 
CCN(CC)CCOCCOC(=O)C1(c2ccccc2)CCCC1 | -26.8% [at 35.3 µM] (inactive) | 
CC/C=C\CC/C=C/C(OCC)OCC | 0.822% (inactive) | 
O=[N+]([O-])c1ccc(F)cc1F | 2.32% (inactive) | 
C[C@H]1C[C@@H](O)CC(C)(C)C1 | -0.529% (inactive) | 
O=C(O)CN(CCOCCOCCN(CC(=O)O)CC(=O)O)CC(=O)O | 0.825% [at 0.29 µM] (inactive) | 
CC(C)NC(=O)NC(C)C | -6.07% (inactive) | 
N=c1nc(N2CCCCC2)cc(N)n1O | -0.056% [at 35.3 µM] (inactive) | 
CN(C)CCCNCCCN(C)C | 1.49% (inactive) | 
OC1CCCCC1c1ccccc1 (stereo not given) | 0.86% (inactive) | 
O=c1cc(-c2ccccc2)oc2ccccc12 |  | inactive
Nc1c2c(nc3ccccc13)CCCC2O (stereo not given) | -22.2% [at 35.3 µM] (inactive) | 
CCOc1ccc(C(=O)OCCN(CC)CC)cc1 | -20.7% [at 35.3 µM] (inactive) | 
CCS(=O)(=O)c1ccc(OC)c(C(=O)OC)c1 | -14.5% [at 35.3 µM] (inactive) | 
CC(NC(CCc1ccccc1)C(=O)O)C(=O)N1C(=O)N(C)CC1C(=O)O (stereo not given) | 3.72% [at 35.3 µM] (inactive) | 
C=CCOCC(CC)(CO)COCC=C | 2.02% (inactive) | 
COC(=O)c1cc(C(=O)OC)cc(S(=O)(=O)O)c1 | -5.37% (inactive) | 
CC(=O)c1ccccc1O | 1.13% (inactive) | 
CCc1ccc(O)c(OC)c1 | 1.67% (inactive) | 
